Laboratory results published in PubChem BioAssay (EPA / NIEHS).
Inconclusive results are not listed. The source made the active and inactive calls. How the source made its calls, unless noted: active means hit-call score of the fitted dose curve at least 0.9, where 1 is the maximum; inconclusive means response in the unintended direction; inactive means score below 0.9.

How the values were obtained:
[1] = ATG_TCF_b_cat_CIS: Attagene CIS-FACTORIAL HepG2 Assay for human T-Cell-Factor with beta-catenin (TCF/b-cat) (AID 2282965; active means hit-call score of the fitted dose curve at least 0.9, where 1 is the maximum; inactive means score below 0.9); conditions: HepG2 TCF/beta-catenin cis-reporter transcription, actives raise or lower the signal
How it was run: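 HepG2, transient MRTU transfection, cis-element-driven reporters (endogenous TFs). 24 h compound exposure. Readout: reporter mRNA by RT-PCR + 6-FAM primer extension, HpaI digest, capillary electrophoresis. Gain/loss fit vs DMSO baseline.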

[2] = ATG_TAL_CIS: Attagene CIS-FACTORIAL HepG2 Assay for human TAL Basal Promoter (AID 2282966; active means hit-call score of the fitted dose curve at least 0.9, where 1 is the maximum; inactive means score below 0.9;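 further: background control endpoint measuring basal TAL promoter reporter mRNA not a specific factor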); conditions: HepG2 Attagene cis-factorial TAL promoter reporter; actives raise or lower the signal
How it was run: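 Basal-promoter background-control endpoint from a multiplexed HepG2 reporter panel. Cells were exposed 24 h, then reporter mRNA was read by RT-PCR/CE fluorescence and fitted in both directions relative to DMSO.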

[3] = ATG_TGFb_CIS: Attagene CIS-FACTORIAL HepG2 Assay for human Transforming Growth Factor (TGF) (AID 2282967; active means hit-call score of the fitted dose curve at least 0.9, where 1 is the maximum; inactive means score below 0.9); conditions: HepG2 Attagene CIS TGFb reporter, mRNA transcription; actives raise or lower the signal
How it was run: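 Bidirectional fitting relative to DMSO gave the endpoint. Underlying data: reporter mRNA from HepG2 cells carrying transiently transfected cis-regulated reporter constructs, harvested 24 h after dosing and analyzed by RT-PCR and capillary electrophoresis.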

[4] = ATG_VDRE_CIS: Attagene CIS-FACTORIAL HepG2 Assay for human Vitamin D Receptor Element (VDRE) (AID 2282968; active means hit-call score of the fitted dose curve at least 0.9, where 1 is the maximum; inactive means score below 0.9); conditions: HepG2 VDRE cis-reporter transcription, actives raise or lower the signal
How it was run: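 Compounds were applied for 24 h to HepG2 cells transfected with promoter-regulated reporter units. Total RNA was reverse-transcribed, and reporter amplicons were fluorescently labelled and sized by capillary electrophoresis.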

[5] = target: Nuclear receptor subfamily 1 group I member 3 (Homo sapiens) (UniProt Q14994); assay: ATG_CAR_TRANS: Attagene TRANS-FACTORIAL HepG2 Assay for human Constitutive Androstane Receptor (CAR) (AID 2282969); conditions: HepG2 Attagene TRANS-FACTORIAL CAR reporter;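 further: activators raise reporter mRNA above DMSO so AC50 marks induction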
How it was run: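 Transiently transfected HepG2, multiplex TRANS reporters (CAR-Gal4 chimera driving GAL4-UAS reporter). 24 h dosing. Readout: reporter transcript by RT-PCR + capillary electrophoresis, fluorescence intensity; positive direction vs DMSO.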

[6] = target: Estrogen receptor (Homo sapiens) (UniProt P03372); assay: ATG_ERa_TRANS: Attagene TRANS-FACTORIAL HepG2 Assay for human Estrogen Receptor alpha (ERa) (AID 2282970); conditions: HepG2 Attagene TRANS ERa GAL4 reporter, mRNA
How it was run: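 Gal4-fusion ERa transactivation, measured as reporter transcript level in transiently transfected HepG2 cells. Exposure 24 h; RT-PCR plus capillary electrophoresis with fluorescence detection.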

[7] = target: X-box-binding protein 1 (Homo sapiens) (UniProt P17861); assay: ATG_Xbp1_CIS: Attagene CIS-FACTORIAL HepG2 Assay for human X-box Binding Protein 1 (XBP1) (AID 2282972; active means hit-call score of the fitted dose curve at least 0.9, where 1 is the maximum; inactive means score below 0.9); conditions: HepG2 XBP1 cis-element reporter, Attagene multiplex; actives raise or lower the signal
How it was run: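 Human hepatoma HepG2, cis-element reporter system, 24 h treatment; mRNA quantified by RT-PCR/CE fluorescence; fit relative to DMSO.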

[8] = ATG_M_19_TRANS: Attagene TRANS-FACTORIAL HepG2 Assay for M19 Transcription Factor (Internal Marker) (AID 2282974); conditions: HepG2 Attagene TRANS-FACTORIAL M19 internal marker reporter
How it was run: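 Using RT-PCR and capillary electrophoresis, reporter mRNA from transiently transfected human HepG2 cells was quantified following 24 h exposure; activity was fitted in the positive direction against DMSO.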

[9] = target: Hepatocyte nuclear factor 4-alpha (Homo sapiens) (UniProt P41235); assay: ATG_HNF4a_TRANS: Attagene TRANS-FACTORIAL HepG2 Assay for human Hepatocyte Nuclear Factor 4 alpha (HNF4a) (AID 2282982); conditions: HepG2 HNF4a transactivation reporter, mRNA readout
How it was run: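 Endpoint reflects transcriptional activation of a GAL4-UAS reporter by an HNF4a-GAL4 chimera in transfected HepG2 cells, 24 h post-dosing. Fluorescence from RT-PCR products separated by capillary electrophoresis; DMSO baseline.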

[10] = ATG_M_32_TRANS: Attagene TRANS-FACTORIAL HepG2 Assay for M32 Transcription Factor (Internal Marker) (AID 2282984); conditions: HepG2 Attagene TRANS M32 internal marker reporter
How it was run: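 Internal-marker readout from a multiplexed transcription reporter panel. HepG2 cells were transfected with GAL4-UAS reporter units, treated 24 hours, and reporter transcript levels determined by fluorescence after RT-PCR and capillary separation.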

[11] = target: Nuclear receptor subfamily 4 group A member 2 (Homo sapiens) (UniProt P43354); assay: ATG_NURR1_TRANS: Attagene TRANS-FACTORIAL HepG2 Assay for human Nuclear Receptor Related Protein 1 (NURR1) (AID 2282985); conditions: HepG2 Attagene TRANS reporter, mRNA readout
How it was run: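 Endpoint: reporter mRNA increase relative to DMSO. HepG2 cells transfected with reporter units, treated 24 h; RNA processed by RT-PCR, labelling, HpaI digestion and capillary electrophoresis.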

[12] = target: Transcriptional activator Myb (Homo sapiens) (UniProt P10242); assay: ATG_Myb_CIS: Attagene CIS-FACTORIAL HepG2 Assay for human Myeloblastosis (Myb) Proto-Oncogene Transcription Factor (AID 2282986; active means hit-call score of the fitted dose curve at least 0.9, where 1 is the maximum; inactive means score below 0.9); conditions: HepG2 Attagene CIS-FACTORIAL Myb reporter transcription; actives raise or lower the signal
How it was run: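 In this HepG2 transient-transfection format, cis-regulated reporter mRNA is quantified 24 h post-dosing by RT-PCR with capillary electrophoresis, fitted bidirectionally to DMSO baseline.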

[13] = target: Steroid hormone receptor ERR1 (Homo sapiens) (UniProt P11474); assay: ATG_ERRa_TRANS: Attagene TRANS-FACTORIAL HepG2 Assay for human Estrogen-Related Receptor alpha (ERRa) (AID 2282971); conditions: HepG2 Attagene TRANS reporter, ERRa transactivation
How it was run: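 HepG2 cells transiently transfected with GAL4-UAS reporter units and chimeric NR-Gal4 constructs; after 24 hour compound incubation, reporter mRNA quantified by RT-PCR, fluorescent labelling and capillary electrophoresis, gain of signal versus DMSO.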

[14] = target: Oxysterols receptor LXR-alpha (Homo sapiens) (UniProt Q13133); assay: ATG_LXRa_TRANS: Attagene TRANS-FACTORIAL HepG2 Assay for human Liver X Receptor alpha (LXRa) (AID 2282980); conditions: HepG2 Attagene TRANS reporter, LXRa transactivation
How it was run: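 HepG2 cells transiently transfected with GAL4-UAS reporter units for chimeric NR-Gal4 proteins, exposed to chemicals for 24 h. Reporter mRNA quantified by RT-PCR and capillary electrophoresis; gain of signal fitted relative to DMSO.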

[15] = ATG_M_06_TRANS: Attagene TRANS-FACTORIAL HepG2 Assay for M06 Transcription Factor (Internal Marker) (AID 2282983); conditions: HepG2 Attagene TRANS M06 internal marker reporter
How it was run: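 mRNA levels of a reporter transcript, quantified as FAM fluorescence on capillary electrophoresis, served as readout. HepG2 cells expressing exogenous GAL4-chimera reporter constructs were exposed for 24 h. Gain of signal over DMSO was evaluated.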

[16] = ATG_GAL4_TRANS: Attagene TRANS-FACTORIAL HepG2 Assay for GAL4 (Internal Marker) (AID 2282976); conditions: HepG2 Attagene TRANS GAL4 internal marker reporter
How it was run: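 Background-control readout: GAL4-UAS reporter transcript in transiently transfected HepG2 cells after 24 h compound exposure. Measured by RT-PCR, 6-FAM primer extension, HpaI digest and capillary electrophoresis; gain-of-signal fit versus DMSO.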

[17] = target: Glucocorticoid receptor (Homo sapiens) (UniProt P04150); assay: ATG_GR_TRANS: Attagene TRANS-FACTORIAL HepG2 Assay for human Glucocorticoid Receptor (GR) (AID 2282978); conditions: HepG2 Attagene TRANS GR reporter, mRNA transcription;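 further: activators score as hits since higher reporter transcript over DMSO is fitted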
How it was run: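 Exogenous NR-GAL4 fusion activity was assessed through induced GAL4-UAS reporter transcripts in transfected human HepG2 cells, quantified after 24 h by RT-PCR and fluorescent capillary electrophoresis with DMSO as baseline.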

[18] = target: Bile acid receptor (Homo sapiens) (UniProt Q96RI1); assay: ATG_FXR_TRANS: Attagene TRANS-FACTORIAL HepG2 Assay for Farnesoid X Receptor (FXR) (AID 2282979); conditions: HepG2 Attagene TRANS FXR-GAL4 reporter transcription;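 further: hits raise reporter mRNA above DMSO so AC50 marks FXR activation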
How it was run: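 HepG2 cells were transiently transfected with GAL4-UAS reporters driven by chimeric NR-Gal4 proteins and dosed for 24 h. Reporter mRNA was quantified by RT-PCR, fluorescent labelling, HpaI digestion and capillary electrophoresis, with gain of signal scored versus DMSO.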

[19] = target: Oxysterols receptor LXR-beta (Homo sapiens) (UniProt P55055); assay: ATG_LXRb_TRANS: Attagene TRANS-FACTORIAL HepG2 Assay for human Liver X Receptor beta (LXRb) (AID 2282981); conditions: HepG2 Attagene TRANS GAL4-LXRb reporter, mRNA
How it was run: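 Multiplexed reporter assay, HepG2, 24 h dosing. Fluorescence of labelled RT-PCR products after capillary electrophoresis gives transcript level; positive fitting direction relative to DMSO.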

Measured: AC50

Chain of Oxysterols receptor LXR-alpha (Homo sapiens) (Q13133 whole entry, looked up, the tested form may be a part): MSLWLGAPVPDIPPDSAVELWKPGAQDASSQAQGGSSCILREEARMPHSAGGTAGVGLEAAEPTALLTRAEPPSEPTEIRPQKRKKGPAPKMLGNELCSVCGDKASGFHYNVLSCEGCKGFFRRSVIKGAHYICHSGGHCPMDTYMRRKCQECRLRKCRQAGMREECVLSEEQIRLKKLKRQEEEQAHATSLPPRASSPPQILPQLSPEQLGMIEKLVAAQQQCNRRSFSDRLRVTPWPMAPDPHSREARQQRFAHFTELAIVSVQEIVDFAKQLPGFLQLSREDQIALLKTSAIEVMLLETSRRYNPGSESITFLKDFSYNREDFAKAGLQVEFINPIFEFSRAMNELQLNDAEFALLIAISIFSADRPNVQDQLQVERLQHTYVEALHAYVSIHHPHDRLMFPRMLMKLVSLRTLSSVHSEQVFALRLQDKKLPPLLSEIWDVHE
Chain of X-box-binding protein 1 (Homo sapiens) (P17861 whole entry, looked up): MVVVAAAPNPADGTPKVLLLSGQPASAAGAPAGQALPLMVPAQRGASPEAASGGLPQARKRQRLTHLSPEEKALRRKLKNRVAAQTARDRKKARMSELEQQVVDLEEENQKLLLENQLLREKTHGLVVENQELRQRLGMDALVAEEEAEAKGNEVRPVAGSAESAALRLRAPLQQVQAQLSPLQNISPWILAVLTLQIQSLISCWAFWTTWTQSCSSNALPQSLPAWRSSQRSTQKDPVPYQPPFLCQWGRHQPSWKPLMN
Chain of Estrogen receptor (Homo sapiens) (P03372 whole entry, looked up, the tested form may be a part): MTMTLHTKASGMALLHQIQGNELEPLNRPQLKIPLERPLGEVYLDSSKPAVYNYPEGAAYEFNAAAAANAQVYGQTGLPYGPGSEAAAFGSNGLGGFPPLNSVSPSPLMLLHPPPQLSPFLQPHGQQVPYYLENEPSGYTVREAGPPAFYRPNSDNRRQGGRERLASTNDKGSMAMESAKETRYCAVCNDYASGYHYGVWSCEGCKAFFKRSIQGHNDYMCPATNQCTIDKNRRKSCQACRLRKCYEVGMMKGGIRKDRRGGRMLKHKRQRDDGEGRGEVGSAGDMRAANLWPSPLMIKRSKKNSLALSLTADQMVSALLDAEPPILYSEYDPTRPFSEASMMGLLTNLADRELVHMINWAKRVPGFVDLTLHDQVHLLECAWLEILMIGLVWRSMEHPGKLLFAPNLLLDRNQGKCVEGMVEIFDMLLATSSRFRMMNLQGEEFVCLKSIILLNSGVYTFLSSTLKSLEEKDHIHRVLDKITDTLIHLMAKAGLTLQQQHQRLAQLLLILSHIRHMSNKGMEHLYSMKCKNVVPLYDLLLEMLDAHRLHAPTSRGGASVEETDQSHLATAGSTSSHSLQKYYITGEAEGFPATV
Chain of Transcriptional activator Myb (Homo sapiens) (P10242 whole entry, looked up): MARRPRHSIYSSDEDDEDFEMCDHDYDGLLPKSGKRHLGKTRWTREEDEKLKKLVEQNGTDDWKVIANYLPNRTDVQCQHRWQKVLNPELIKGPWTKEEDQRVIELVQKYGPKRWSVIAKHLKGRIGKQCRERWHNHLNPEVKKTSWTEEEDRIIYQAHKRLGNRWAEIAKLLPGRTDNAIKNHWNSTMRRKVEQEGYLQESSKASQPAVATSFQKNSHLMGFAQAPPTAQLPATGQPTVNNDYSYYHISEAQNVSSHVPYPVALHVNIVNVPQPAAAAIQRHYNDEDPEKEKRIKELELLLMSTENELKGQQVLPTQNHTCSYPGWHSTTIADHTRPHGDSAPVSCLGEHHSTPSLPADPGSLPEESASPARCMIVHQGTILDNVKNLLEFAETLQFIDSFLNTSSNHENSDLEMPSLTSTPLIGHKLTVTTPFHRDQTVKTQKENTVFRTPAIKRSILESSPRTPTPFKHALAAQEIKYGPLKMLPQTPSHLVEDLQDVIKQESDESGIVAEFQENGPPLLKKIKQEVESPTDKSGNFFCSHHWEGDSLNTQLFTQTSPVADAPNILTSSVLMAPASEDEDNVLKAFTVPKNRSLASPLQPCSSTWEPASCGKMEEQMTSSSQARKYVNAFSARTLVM
Chain of Nuclear receptor subfamily 1 group I member 3 (Homo sapiens) (Q14994 whole entry, looked up, the tested form may be a part): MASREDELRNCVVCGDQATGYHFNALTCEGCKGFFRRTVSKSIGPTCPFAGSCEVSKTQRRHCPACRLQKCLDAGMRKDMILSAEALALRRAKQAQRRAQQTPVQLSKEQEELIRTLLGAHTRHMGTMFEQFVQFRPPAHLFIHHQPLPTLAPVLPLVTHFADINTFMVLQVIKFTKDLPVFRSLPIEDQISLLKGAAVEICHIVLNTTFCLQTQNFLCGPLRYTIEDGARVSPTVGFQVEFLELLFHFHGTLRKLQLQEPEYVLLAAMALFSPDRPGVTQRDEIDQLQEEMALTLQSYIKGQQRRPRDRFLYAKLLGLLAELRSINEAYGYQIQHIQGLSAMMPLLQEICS
Chain of Nuclear receptor subfamily 4 group A member 2 (Homo sapiens) (P43354 whole entry, looked up): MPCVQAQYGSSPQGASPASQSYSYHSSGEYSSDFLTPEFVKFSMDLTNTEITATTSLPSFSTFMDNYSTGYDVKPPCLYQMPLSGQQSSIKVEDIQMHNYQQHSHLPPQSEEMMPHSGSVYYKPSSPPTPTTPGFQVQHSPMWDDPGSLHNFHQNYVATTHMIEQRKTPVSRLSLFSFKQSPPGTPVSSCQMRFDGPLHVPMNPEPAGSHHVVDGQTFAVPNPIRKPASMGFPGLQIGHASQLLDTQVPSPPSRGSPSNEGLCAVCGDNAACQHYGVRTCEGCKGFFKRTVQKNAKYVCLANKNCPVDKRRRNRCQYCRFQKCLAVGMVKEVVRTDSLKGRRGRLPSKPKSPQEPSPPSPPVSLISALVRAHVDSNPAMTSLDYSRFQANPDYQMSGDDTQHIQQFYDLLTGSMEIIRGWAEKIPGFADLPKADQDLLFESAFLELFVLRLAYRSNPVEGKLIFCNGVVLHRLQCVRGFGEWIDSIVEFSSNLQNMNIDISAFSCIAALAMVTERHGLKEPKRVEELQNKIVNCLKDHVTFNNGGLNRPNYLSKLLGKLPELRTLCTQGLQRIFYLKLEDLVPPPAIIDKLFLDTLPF
Chain of Hepatocyte nuclear factor 4-alpha (Homo sapiens) (P41235 whole entry, looked up, the tested form may be a part): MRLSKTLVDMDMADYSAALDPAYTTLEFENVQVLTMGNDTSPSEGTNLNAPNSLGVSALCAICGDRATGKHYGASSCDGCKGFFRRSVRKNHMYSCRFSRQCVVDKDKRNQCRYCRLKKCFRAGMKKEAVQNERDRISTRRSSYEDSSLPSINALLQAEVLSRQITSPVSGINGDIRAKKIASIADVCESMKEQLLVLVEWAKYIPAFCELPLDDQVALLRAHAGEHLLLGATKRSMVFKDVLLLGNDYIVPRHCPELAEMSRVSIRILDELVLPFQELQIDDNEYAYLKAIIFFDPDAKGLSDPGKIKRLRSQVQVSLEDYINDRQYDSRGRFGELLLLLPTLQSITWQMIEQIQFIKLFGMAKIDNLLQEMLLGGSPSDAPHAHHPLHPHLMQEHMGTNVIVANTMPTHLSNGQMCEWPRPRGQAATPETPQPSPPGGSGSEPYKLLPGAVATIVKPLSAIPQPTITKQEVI
Chain of Glucocorticoid receptor (Homo sapiens) (P04150 whole entry, looked up, the tested form may be a part): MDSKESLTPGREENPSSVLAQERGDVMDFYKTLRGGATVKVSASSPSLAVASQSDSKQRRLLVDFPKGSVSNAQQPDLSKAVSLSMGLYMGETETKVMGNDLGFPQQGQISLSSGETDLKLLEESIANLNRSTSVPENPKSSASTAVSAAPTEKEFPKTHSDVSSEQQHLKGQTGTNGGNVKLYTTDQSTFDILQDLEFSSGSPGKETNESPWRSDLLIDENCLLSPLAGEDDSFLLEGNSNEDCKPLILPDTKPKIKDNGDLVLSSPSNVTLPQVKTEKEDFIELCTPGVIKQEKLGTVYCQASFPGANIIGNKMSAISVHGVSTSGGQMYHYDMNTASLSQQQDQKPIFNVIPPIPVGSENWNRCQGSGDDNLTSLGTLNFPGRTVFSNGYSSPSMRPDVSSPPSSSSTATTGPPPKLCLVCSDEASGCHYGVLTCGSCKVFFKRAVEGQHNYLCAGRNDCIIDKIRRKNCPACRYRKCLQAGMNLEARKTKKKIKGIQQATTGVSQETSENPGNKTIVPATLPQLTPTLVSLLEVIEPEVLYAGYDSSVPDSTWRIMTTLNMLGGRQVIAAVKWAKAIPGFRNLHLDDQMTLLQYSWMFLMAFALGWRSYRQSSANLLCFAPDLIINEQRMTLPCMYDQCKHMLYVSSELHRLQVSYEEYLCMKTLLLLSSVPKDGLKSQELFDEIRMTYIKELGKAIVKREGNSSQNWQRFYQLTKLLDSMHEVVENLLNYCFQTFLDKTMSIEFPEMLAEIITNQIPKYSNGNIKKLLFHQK
Chain of Oxysterols receptor LXR-beta (Homo sapiens) (P55055 whole entry, looked up, the tested form may be a part): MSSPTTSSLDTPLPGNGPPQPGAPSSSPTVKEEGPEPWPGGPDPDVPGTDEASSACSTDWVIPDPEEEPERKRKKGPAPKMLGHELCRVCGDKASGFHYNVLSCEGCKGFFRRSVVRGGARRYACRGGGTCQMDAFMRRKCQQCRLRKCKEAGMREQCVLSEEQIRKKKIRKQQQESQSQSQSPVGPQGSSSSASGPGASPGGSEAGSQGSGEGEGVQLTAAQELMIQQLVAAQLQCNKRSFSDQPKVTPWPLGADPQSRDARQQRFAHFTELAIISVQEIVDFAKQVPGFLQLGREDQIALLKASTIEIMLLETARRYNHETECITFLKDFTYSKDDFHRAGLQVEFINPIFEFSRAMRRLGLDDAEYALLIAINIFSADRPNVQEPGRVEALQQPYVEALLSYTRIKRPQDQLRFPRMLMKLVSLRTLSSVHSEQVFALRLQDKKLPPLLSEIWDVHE

C=CCOC(=O)/C=C\C(=O)OCC=C
active: [1] 15.1 µM | [4] 27 µM | [7] 26.5 µM
inactive: [2] | [3] | [5] | [6] | [8] | [9] | [10] | [11] | [12]

[O-]/[N+](=N\O)c1ccccc1
active: [6] 42.3 µM
inactive: [1] | [2] | [3] | [4] | [5] | [13] | [7] | [14] | [9] | [15] | [12]

CC(=O)c1ccc2ccccc2c1
inactive: [1] | [2] | [3] | [4] | [5] | [7] | [8] | [16] | [17] | [18] | [14] | [11] | [12]
active: [6] 42.4 µM

CN(C)C
inactive: [1] | [2] | [3] | [4] | [5] | [6] | [7] | [8] | [16] | [14] | [19] | [10] | [12]

Cc1ccc(C(C)(C)O)cc1
inactive: [1] | [2] | [3] | [4] | [5] | [6] | [7] | [17] | [14] | [15] | [12]
